# In the library only some 7.2% were active in any assay of this set; here they are far more common.
# VLA-4 inh: inhibition in a human VLA-4 binding assay; VLA-4 expressing cells, ligand binding flow cytometry; inhibition, % (about 7 µM as worked out from the volumes in the protocol); 0.2% of 330,000 active; AID 2557; in the data active means inhibition above about 50%
# A1 inh: inhibitors of the anti-apoptotic protein A1, read as caspase activation; MEF A1-2A-BIM cells, Caspase-Glo 3/7 luminescence, 3 h; percent of clofoctol response, vehicle zero; caspase activation, % (test concentration not listed); 0.066% of 330,000 active;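 active means over half of replicate activation scores above 10%, or exactly half above 10 with the replicate mean above 10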
# SUMO Mot1 rescue: inhibitors of SUMOylation pathway: yeast Mot1-301 growth rescue. S. cerevisiae Mot1-301 growth rescue, ATP luminescence, 38.5C; percent above DMSO median, 100 means doubled. AID 2716. growth rescue, % at 18.8 µM. 1% of 320,000 active;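 active means every valid replicate shows activation above 250% relative to neutral control wells; inactive means the rest, any valid replicate at or below 250%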;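 further: OY570 slx delta 5 strain wells were the positive control but not used for scaling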
# AHR activator: human AHR activation; P35869; AHR-responsive luciferase reporter cells, luminescence; activation, % at 5 µM; 2.5% of 320,000 active; AID 2796; in the data active means activation above about 47%;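 further: 0% = vehicle wells and 100% = reference agonist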
# Efflux pump mplx: inhibitors of Candida antifungal efflux pumps expressed in yeast; inhibition, % at 10 µM; 0.44% of 330,000 active; S. cerevisiae Candida pump triplex, Nile Red efflux;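 active means plate passing quality check with inhibition over a set limit, or well fluorescence over plate mean plus 4 SD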;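 further: Nile Red retained in pooled yeast measured as flow cytometry median fluorescence; 0% = buffer negative control and 100% = Enniatin B positive control; higher means more Nile Red kept so more efflux inhibition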
# ALR H2O2 inh: human ALR oxidase inhibition via reduced H2O2; P55789; purified ALR, DTT oxidation, H2O2 HRP-luminol luminescence; inhibition, % (concentration not given with the values); 3.8% of 290,000 active;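 active means mean replicate inhibition above about 79%, with every replicate also reaching it, limit read from the data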
# * marks the source's active call; other numbers are inactive results; ? = inconclusive; . = not tested or not shown.
SMILES,VLA-4 inh,A1 inh,SUMO Mot1 rescue,AHR activator,Efflux pump mplx,ALR H2O2 inh
O=C(COC(=O)c1ccc(Br)c(S(=O)(=O)N2CCOCC2)c1)NC1CC1,6,1,-1,-2,0,-1
COc1ccc(NC(=O)c2cccc(OC(F)F)c2)cc1Cl,.,-5,-30,49*,0,-5
COc1cccc(/C=C/C(=O)OCC(=O)Nc2cccc(S(=O)(=O)N(C)C)c2)c1,2,1,-9,2,0,5
CCOC(=O)Cc1cnc(NC(=O)CSc2nc(C)c(CC)c(=O)[nH]2)s1,-6,1,-10,5,0,99*
CSc1nc(O)c(C(c2ccc(C)cc2)c2c(O)nc(SC)[nH]c2=O)c(=O)[nH]1,3,0,31,-2,0,89*
Cc1cc(=O)[nH]c2c(C)c(N)ccc12,-37,.,-5,0,0,-13
CCn1c(=O)n(CC)c2cc(N3CCCC3)c(NC(=O)c3cc(Br)ccc3OC)cc21,-3,-1,-17,4,0,11
COc1cc2nc(=S)n3[nH]c(CCn4c(C)nc5ccccc54)nc3c2cc1OC,2,1,398,20,0,21
COc1ccc(-c2cn3cc(Cl)ccc3n2)cc1OC,13,-2,-15,56*,0,49
Cc1cccc(OCC(=O)NCc2cc(C)nc3ccccc23)c1,2,0,3,12,0,-26
COc1cccc(CN(C)C(=O)CSCC(=O)Nc2cccc(C)c2)c1OC,2,0,10,1,0,92*
O=C(CN1CC[n+]2c(-c3ccccc3)csc21)c1ccc(Br)cc1,-15,0,-2,-1,0,98*
CCOc1ccc(CSC(CC(=O)O)C(=O)O)cc1 (stereo not drawn),-4,0,-19,1,0,98*
Cc1ccc(NC2CCCN(C(=O)c3cc(C(C)C)[nH]n3)C2)cc1C (stereo not drawn),17,0,-3,.,0,99*
O=Nc1ccc(NOC(=O)c2ccccc2Br)cc1,-21,-1,30,-2,0,60
Cc1nc2ccccc2n1/N=C/c1ccc([N+](=O)[O-])s1,0,0,-1,52*,0,-23
c1ccc(C2CCCN(Cc3nc(CC4CC4)no3)CC2)cc1 (stereo not drawn),8,0,12,3,0,1
CC(Oc1ccc2c(c1)oc(=O)c1ccccc12)C(=O)NCCCN1CCOCC1 (stereo not drawn),-4,-1,396,0,0,-2
CCn1c(SCC(=O)N/N=C/C=C\c2ccccc2[N+](=O)[O-])nc2ccccc21,6,0,.,33,0,4
COc1ccc(CCNC(=O)CSc2ccc(NC(C)=O)cc2)cc1OC,-1,0,82,1,0,98*
CN(C)c1ccc(/C=N/n2c(-c3ccccc3Br)n[nH]c2=S)cc1,1,-1,6,3,0,96*
Cc1nn(Cc2ccccc2)c(N)c1-c1ccccc1,12,-1,14,2,0,97*
CCN(C(=O)COc1cccc2cccnc12)C1CCS(=O)(=O)C1 (stereo not drawn),-1,0,129,4,0,-55
CC(C)Oc1ccc(Br)cc1/C=N\NC(N)=S,13,2,-21,5,-1,1
CCOc1ccc(CCNC(=O)c2ccc(CS(=O)Cc3ccccc3Cl)o2)cc1 (stereo not drawn),0,1,-2,1,0,98*
SMILES,VLA-4 inh,A1 inh,SUMO Mot1 rescue,AHR activator,Efflux pump mplx,ALR H2O2 inh
Cn1c(CS/C(N)=N/N=C/c2ccccc2)c(Br)c(=O)n1-c1ccccc1,1,0,-9,14,0,98*
CC(C)(C)NS(=O)(=O)c1ccc(NC(=O)c2cc(-c3ccccc3)nc3ccccc23)cc1,11,0,4,0,0,-14
COc1ccc(C(N)=O)c(OCC(=O)Nc2cc(C)on2)c1,-7,2,-4,7,0,-1
O=c1cc(-c2ccccc2)nc2cc(-c3ccc(F)cc3)[nH]n12,0,-5,61,52*,0,-3
O=C(CNc1cc([N+](=O)[O-])ccc1NCCO)Nc1cccc(S(=O)(=O)N2CCCCC2)c1,0,3,0,-2,0,97*
CC(=O)N1CCN(C(=S)NCc2ccccc2)CC1,54*,0,7,0,0,-5
O=C(NCCc1nnc2ccc(NCCCN3CCOCC3)nn12)c1ccccc1F,7,1,-1,1,0,-3
NS(=O)(=O)c1ccc(CCNC(=O)Cc2ccc(S(=O)(=O)N3CCCC3)s2)cc1,17,1,-12,-1,0,-7
O=C(CNC(=O)c1ccccn1)N=Nc1c(O)[nH]c2ccccc12,-9,0,-2,24,0,.
CC(C)N(Cc1nccn1C)C(=O)CC1C(=O)NCCN1Cc1ccc(F)c(F)c1 (stereo not drawn),-17,0,-2,2,-3,-4
O=C(CSc1c[nH]c2ccccc12)NC1CCCC1,5,0,0,15,0,-14
CCCN(C(=O)CSc1n[nH]c(-c2ccc(OC)cc2)n1)c1c(N)n(Cc2ccccc2)c(=O)[nH]c1=O,-9,0,1,5,0,86*
CCC(C)Sc1nnc(Cc2cc(=O)[nH]c(=O)[nH]2)n1-c1ccc(F)cc1 (stereo not drawn),29,0,-9,1,0,98*
C/C(=N\NC(=O)c1cc(C)oc1C)c1ccc2c(c1)OCO2,5,0,9,22,0,-17
COc1cc(-c2[nH]ncc2CN2CCN(Cc3cccs3)CC2)cc(OC)c1OC,3,0,-16,4,0,3
COc1ccc(/C=C/c2cc(C(=O)O)c3ccccc3n2)cc1,17,-1,-12,-4,0,-5
NC(CSS(=O)(=O)O)=NCCC12CC3CC(CC(O)(C3)C1)C2,-1,0,-24,1,0,85*
Cc1ccc(NC(=O)c2ccc(Cl)c(S(=O)(=O)NCc3ccco3)c2)c(O)c1,13,1,-3,56*,0,7
CC(=O)Nc1cccc(NC(=O)CSc2nc(=O)n(Cc3ccccn3)c3c2CCC3)c1,-6,0,10,6,0,98*
CC(NC(=O)C(=O)NCCCn1ccnc1)c1ccccc1 (stereo not drawn),7,1,320*,1,0,-9
Cc1ccc(S(=O)(=O)N2CCOCC2)cc1N/N=C(\C#N)c1nc2ccccc2[nH]1,-8,-1,49,59*,0,-2
Cc1ccc([N+](=O)[O-])c(OCC(O)CNC(C)(C)C)c1 (stereo not drawn),10,-1,16,3,0,.
Cc1cccc(C)c1NC(=O)CN(C)C(=O)CN1C(=O)NC2(CCCC2)C1=O,0,-1,6,2,0,1
CC(=O)c1sc(NC(=O)c2oc3ccc(F)cc3c2C)nc1C,-4,-10,-1,32,0,-3
CC1CN(C(=O)CCS(=O)(=O)c2ccccc2)CC(C)O1 (stereo not drawn),-5,?,178,1,0,-20
O=C(Nc1cc([N+](=O)[O-])ccc1O)c1ccc2c(c1)C(=O)N(Cc1ccco1)C2=O,9,-3,-17,2,1,98*

# Assay outcomes deposited in PubChem BioAssay by several laboratories.
